Screening results: PubChem, The Scripps Research Institute Molecular Screening Center
MITF inh: blocks human microphthalmia-associated transcription factor; O75030; inhibition, % at 2.6 µM; actives 0.91% (n = 650,000); AID 1259374; AlphaScreen MITF homodimerization, bead proximity signal; in the data active means inhibition above about 50%;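 further: 0% = vehicle wells with protein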
FBW7 activator: human FBW7 E3 ligase activation, primary screen | Q969H0 | AlphaScreen FBW7–phospho-cyclin E peptide binding, activator screen | normalized activity (activation), % at 26.1 µM | actives 0.13% (n = 650,000); in the data active means normalized activity above about 1.9%;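 further: purified mutant Fbw7 with reduced substrate affinity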
Target sequence (Q969H0 whole entry, looked up): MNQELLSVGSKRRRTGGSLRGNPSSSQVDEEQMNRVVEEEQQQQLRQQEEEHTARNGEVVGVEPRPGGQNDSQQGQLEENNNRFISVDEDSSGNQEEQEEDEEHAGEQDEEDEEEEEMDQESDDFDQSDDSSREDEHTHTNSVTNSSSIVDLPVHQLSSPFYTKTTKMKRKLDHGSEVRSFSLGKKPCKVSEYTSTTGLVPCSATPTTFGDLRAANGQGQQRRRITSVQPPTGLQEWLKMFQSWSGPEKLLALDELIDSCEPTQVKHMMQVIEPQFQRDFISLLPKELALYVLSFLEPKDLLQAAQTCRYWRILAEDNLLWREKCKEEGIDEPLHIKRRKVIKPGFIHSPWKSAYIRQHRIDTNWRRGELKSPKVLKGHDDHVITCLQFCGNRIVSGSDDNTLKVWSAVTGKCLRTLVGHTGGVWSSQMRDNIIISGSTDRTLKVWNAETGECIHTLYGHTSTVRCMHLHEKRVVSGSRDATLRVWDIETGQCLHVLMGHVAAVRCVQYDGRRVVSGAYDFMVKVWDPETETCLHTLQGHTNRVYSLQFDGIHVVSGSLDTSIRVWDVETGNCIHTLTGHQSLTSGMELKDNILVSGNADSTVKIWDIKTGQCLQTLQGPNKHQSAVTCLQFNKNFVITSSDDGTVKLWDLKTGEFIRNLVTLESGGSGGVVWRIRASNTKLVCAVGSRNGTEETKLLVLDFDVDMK
GPR151 ag: activators of human GPR151; activation, % at 11.2 µM; PathHunter beta-arrestin GPR151 cells, luminescence; AID 1508602; actives 1% (n = 650,000); in the data active means activation above about 4.9%;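 further: 0% = median of compound wells and 100% = cells with positive control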
TEAD-YAP inh: TEAD-YAP interaction inhibition | AID 1259422 | inhibition, % at 9.12 µM | HEK-TIYL cells, TEAD-Gal4/YAP UAS-luciferase luminescence | actives 1.4% (n = 640,000); in the data active means inhibition above about 32%;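 further: 0% = median of test compound wells and 100% = reference inhibitor wells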
MITF inh conf: human MITF inhibition, confirmation; shares compounds with MITF inh; inhibition, % at 2.6 µM; AlphaScreen MITF homodimerization, biotin/His-MITF beads; actives 16% (n = 4,700);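 active means inhibition above a cutoff derived from the DMSO control wells, cut at about 28% in these data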;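 further: 0% = MITF dimer wells with DMSO only; inhibitors lower the bead chemiluminescence by keeping MITF from dimerizing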
AS interf DR: AlphaScreen optical interference, dose response counter-screen; shares compounds with MITF inh; AlphaScreen optical interference counterscreen, cell-free; IC50, µM; actives 6% (n = 480); AID 1259373; call rule not given here
AS interf ctr: counter-screen: compounds optically interfering with AlphaScreen. shares compounds with MITF inh. LysRS AlphaScreen counterscreen, signal interference, triplicate. inhibition, % at 2.6 µM. actives 7.6% (n = 4,700). AID 1259376;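 active means inhibition above a cutoff derived from the DMSO control wells, cut at about 30% in these data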
* = called active by the depositor; · = no result shown. This is a sample that favours compounds with a hit; in the whole collection about 3.5% have one here.

SMILES | MITF inh | FBW7 activator | GPR151 ag | TEAD-YAP inh | MITF inh conf | AS interf ctr | others
Cc1cccc(OCC(=O)N2CCN(Cc3cccc(Br)c3)CC2)c1 | 61* | 0 | -1 | 0 | 35* | 16 | AS interf DR=>6.5
O=[N+]([O-])c1cccc(CN2CCN(c3ccccc3)CC2)c1 | 36 | 0 | 0 | 4 | · | ·
COc1ccccc1CN1CCN(Cc2ccccc2)CC1 | 88* | 0 | 0 | -7 | 9 | 11
CCC(C)N1CCN(Cc2cccc(Br)c2)CC1 (stereo not given) | 73* | 0 | 1 | 9 | 8 | 15
COc1ccccc1CN1CCN(C(C)C)CC1 | 67* | 0 | 1 | -10 | 9 | 9
CCC(C)N1CCN(Cc2ccccc2[N+](=O)[O-])CC1 (stereo not given) | 74* | 0 | 1 | 7 | 13 | -14
COc1cccc(N2CCN(Cc3ccccc3[N+](=O)[O-])CC2)c1 | 41 | 0 | -1 | 6 | · | ·
COc1cc(C(=O)Nc2cc(Cl)c([N+](=O)[O-])cc2C)cc(OC)c1OC | -2 | 0 | 0 | 5 | · | ·
Cc1c(NC(=O)N2CCC3(CC2)OCCO3)sc2nc3n(c(=O)c12)CCC(C)CC3 (stereo not given) | 11 | 0 | 3 | -2 | · | ·
CSc1ccc(CN2CCN(Cc3ccccc3)CC2)cc1 | 54* | -1 | 1 | 5 | 8 | 2
CCOC(=O)C1C2NC(=S)N(c3ccccc3C)C1(C)Oc1c(OCC)cccc12 (stereo not given) | 60* | -1 | -2 | 8 | 34* | 36*
COC(=O)c1ccc(CN(C)C)o1 | 4 | 0 | 3 | 2 | · | ·
CS(=O)(=O)N1CCC(C(=O)Nc2ccc(Br)cc2C(=O)c2ccccc2)CC1 | 1 | 0 | 2 | 4 | · | ·
CCC(C)N1CCN(Cc2ccc(OC)c(Br)c2)CC1 (stereo not given) | 82* | 0 | 2 | 27 | 24 | 14
CCC1CN(C)CCC1(O)c1ccccc1 (stereo not given) | 10 | 0 | 1 | 9 | · | ·
Fc1ccc(CN2CCN(Cc3cccc(F)c3)CC2)cc1 | 45 | 0 | -1 | -2 | · | ·
COc1cc(C=C(C#N)C#N)ccc1OC(C)=O | 11 | 1 | 0 | 15 | · | ·
COc1ccccc1CN1CCN(Cc2ccc(C)cc2)CC1 | 76* | 0 | 0 | 8 | 3 | 8
CN(C)CP(=O)(Nc1ccccc1)N(C)C (stereo not given) | 2 | 0 | 2 | 7 | · | ·
Fc1ccc(NC(=S)N2CCCCC2c2cccnc2)cc1 (stereo not given) | -9 | 0 | 0 | -2 | · | ·
CCN(CC)S(=O)(=O)c1ccc(NC(=O)CCc2nc(C3=CCN(C)CC3)no2)cc1 | 83* | 0 | -2 | 12 | 94* | 66*
CC1CC2(CCCCC2)NCc2ccccc21 (stereo not given) | -11 | 0 | 0 | -10 | · | ·
CC(C)N1CCN(Cc2cccc([N+](=O)[O-])c2)CC1 | 67* | 0 | 1 | -20 | 4 | 10
COc1ccc(CN2CCN(Cc3cccc(C)c3)CC2)cc1Br | 70* | 0 | -1 | 0 | 21 | 8
CCCN1CCC[C@@H]2Cc3nc(N)ncc3C[C@H]21 | 1 | 0 | -1 | -2 | · | ·
SMILES | MITF inh | FBW7 activator | GPR151 ag | TEAD-YAP inh | MITF inh conf | AS interf ctr | others
CC(=O)NC1C(=O)NC(=S)NC1=O | 21 | 0 | 0 | 1 | · | ·
N#Cc1cc2c(nc1SCc1ccc(Br)cc1)CCC2 | -2 | 0 | 0 | -5 | · | ·
CC(C)N1CCN(Cc2ccccc2Cl)CC1 | 73* | 0 | 1 | 5 | -12 | -2
CN1C(=O)NC(=O)/C(=C/c2cccs2)C1=O | 11 | 0 | 3 | -3 | · | ·
Fc1cccc(CCNCc2ccccn2)c1 | 62* | -1 | 0 | -8 | -5 | 6
CC(C)N1CCN(Cc2ccco2)CC1 | 62* | 0 | 1 | -2 | 7 | -3
CN1CCN(Cc2ccc3c(c2)OCO3)CC1 | 35 | 0 | -1 | 3 | · | ·
COc1ccc(CN2CCN(Cc3ccc(F)cc3)CC2)cc1 | 78* | 0 | 0 | -1 | 0 | 12
CN1CC=C(c2noc(CCC(=O)Nc3ccc(Cl)cc3)n2)CC1 | 73* | 0 | 1 | -2 | 68* | 46*
O=[N+]([O-])c1ccccc1CN1CCN(c2ccc(F)cc2)CC1 | 54* | 0 | 0 | 5 | -2 | -1
O=C(c1ccncc1)N1CCN(C2C3CC4CC(C3)CC2C4)CC1 (stereo not given) | 76* | 0 | 1 | 11 | -3 | -3
COc1ccc(CN2CCN(CCO)CC2)cc1Br | 77* | 0 | -1 | -2 | 5 | -2
CCc1ccc(NC(=O)CCc2nc(C3=CCN(C)CC3)no2)cc1 | 65* | 1 | -2 | 6 | 48* | 19 | AS interf DR=>6.5
COc1ccc(CN2CCN(CCO)CC2)cc1OC | 14 | 0 | 0 | -1 | · | ·
Brc1ccccc1CN1CCN(Cc2ccc3c(c2)OCO3)CC1 | 60* | 0 | -1 | 4 | 4 | 10
CC(C)N1CCN(Cc2ccccc2C(F)(F)F)CC1 | 61* | 0 | 0 | 6 | -7 | -6
CCOC(=O)CN1C(=O)C2(C(C(=O)OC)=C(C)OC(N)=C2C(=O)OCC)c2ccccc21 (stereo not given) | 16 | 0 | 1 | 8 | · | ·
O=c1c2ccccc2nc(/C=C\c2ccccc2F)n1-c1cccc(C(F)(F)F)c1 | 1 | 0 | 0 | -4 | · | ·
CCC(C)N1CCN(C(=O)COc2ccc(C)cc2)CC1 (stereo not given) | 54* | 0 | -1 | 8 | 10 | 16
O=C1NC(=S)NC(=O)C1=Cc1ccc(-c2ccc(Cl)c(C(=O)O)c2)o1 | 69* | -1 | 1 | -6 | · | ·
Fc1cccc(CN2CCN(Cc3ccccc3Cl)CC2)c1 | 78* | 0 | -1 | -9 | -8 | -4
CCN(CC)c1ccc(C=C2C(=O)NC(=O)NC2=O)c(OC)c1 | 0 | 0 | 3 | -6 | · | ·
COc1ccccc1OCCCn1c(C)c(C=O)c2ccccc21 | -11 | 0 | 2 | 0 | · | ·
C1COCCOCCOCCOCCO1.C1COCCOCCOCCOCCO1.[Cl-].[Cs+].[O]=[Cr](=[O])=[O] | 57* | 0 | 2 | -3 | 19 | 7
COc1ccc(CN2CCN(Cc3ccc(Cl)cc3)CC2)cc1Br | 80* | 0 | -1 | 12 | 6 | 7
SMILES | MITF inh | FBW7 activator | GPR151 ag | TEAD-YAP inh | MITF inh conf | AS interf ctr | others
CCOC(=O)C1=C(C)OC(N)=C(C(=O)OC)C12C(=O)N(C)c1ccccc12 (stereo not given) | 2 | 0 | 0 | 0 | · | ·
COc1cc(CN2CCN(Cc3ccccc3)CC2)cc(Br)c1O | 51* | 0 | -1 | -4 | 3 | 16
N#CCCn1cc(C=O)c(-c2cccc(Br)c2)n1 | -5 | 0 | -1 | 0 | · | ·
CCN1CCN(Cc2cc(Cl)cc(Cl)c2O)CC1 | 0 | 1 | 0 | 4 | · | ·
COCC(C)NC(=O)c1nn(Cc2ccc(-c3csnn3)cc2)c2ccccc12 (stereo not given) | -7 | 0 | 1 | -3 | · | ·
CCn1c2ccccc2c2cc(CN3CCN(C)CC3)ccc21 | 63* | 0 | 0 | 4 | 14 | 13
O=C(CN1C(=O)CN=C(c2ccc(Cl)cc2)c2ccsc21)N1CCCCC1 | -5 | 0 | -1 | 8 | · | ·
Cc1ccc(C)c(CN2CCN(C)CC2)c1 | 62* | 0 | 1 | 4 | 2 | 4
